Assay results reported in PubChem BioAssay AID1159580 (chemical genetic matrix, 2015).
The campaign covered roughly 5,500 compounds. About 2,000 (36%) were called active. Inconclusive results (about 18%) are left out. Cut-off read from the data, not from the text of the source: active = normalized growth mostly below about 0.91 (no sharp cut-off); inconclusive = no clear call, values can overlap the other calls; inactive = mostly above about 0.92. The list shows a part of the results.

Experiment: chemical genetic growth profiling, strain panel (AID 1159580);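 note: tested at 20 µM; growth read once vehicle control cultures reached saturation at 30 °C; 1 = growth at the plate median or of vehicle wells; lower values mean less growth of the strain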
Details: growth OD

Measured: normalized growth

CCCCOC(=O)c1ccccc1C(=O)OCc1ccccc1
inactive: S. cerevisiae deletion strains, locus YAL013W, strain DEP1, hits give low values 0.988 | S. cerevisiae deletion strains, locus YBR021W, strain FUR4, hits give low values 0.965 | S. cerevisiae deletion strains, locus YBR229C, strain ROT2, hits give low values 0.987 | S. cerevisiae deletion strains, locus YCL029C, strain bik1, hits give low values 0.957 | S. cerevisiae deletion strains, locus YDL035C, strain GPR1, hits give low values 0.956 | S. cerevisiae deletion strains, locus YDL074C, strain BRE1, hits give low values 0.971 | S. cerevisiae deletion strains, locus YDL101C, strain DUN1, hits give low values 0.99 | S. cerevisiae deletion strains, locus YDL134C, strain PPH21, hits give low values 0.986 | S. cerevisiae deletion strains, locus YDL185W, strain tfp1, hits give low values 0.961 | S. cerevisiae deletion strains, locus YDL192W, strain arf1, hits give low values 0.972 | S. cerevisiae deletion strains, locus YDR101C, strain arx1, hits give low values 0.971 | S. cerevisiae deletion strains, locus YDR150W, strain NUM1, hits give low values 0.947 | S. cerevisiae deletion strains, locus YDR162C, strain NBP2, hits give low values 0.975 | S. cerevisiae deletion strains, locus YDR318W, strain mcm21, hits give low values 0.967 | S. cerevisiae deletion strains, locus YDR388W, hits give low values 0.95 | S. cerevisiae deletion strains, locus YDR502C, strain sam2, hits give low values 0.966 | S. cerevisiae deletion strains, locus YEL061C, strain CIN8, hits give low values 0.989 | S. cerevisiae deletion strains, locus YER110C, hits give low values 0.968 | S. cerevisiae deletion strains, locus YER155C, strain BEM2, hits give low values 0.968 | S. cerevisiae deletion strains, locus YER167W, strain BCK2, hits give low values 0.983 | S. cerevisiae deletion strains, locus YGL078C, strain dbp3, hits give low values 0.968 | S. cerevisiae deletion strains, locus YGL086W, strain mad1, hits give low values 0.975 | S. cerevisiae deletion strains, locus YGL248W, strain PDE1, hits give low values 0.993 | S. cerevisiae deletion strains, locus YGR078C, strain PAC10, hits give low values 0.97 | S. cerevisiae deletion strains, locus YGR135W, strain pre9, hits give low values 0.972 | S. cerevisiae deletion strains, locus YGR229C, strain SMI1, hits give low values 0.895 | S. cerevisiae deletion strains, locus YGR252W, strain gcn5, hits give low values 0.994 | S. cerevisiae deletion strains, locus YHR030C, strain SLT2, hits give low values 0.981 | S. cerevisiae deletion strains, locus YHR079C, strain IRE1 (second series), hits give low values 0.966 | S. cerevisiae deletion strains, locus YHR094C, strain hxt1, hits give low values 0.965 | S. cerevisiae deletion strains, locus YHR129C, strain ARP1, hits give low values 0.983 | S. cerevisiae deletion strains, locus YHR200W, strain rpn10, hits give low values 0.978 | S. cerevisiae deletion strains, locus YIL066C, strain RNR3, hits give low values 0.929 | S. cerevisiae deletion strains, locus YIL073C, strain SPO22, hits give low values 0.821 | S. cerevisiae deletion strains, locus YIL125W, strain kgd1, hits give low values 0.978 | S. cerevisiae deletion strains, locus YIR030C, strain dcg1, hits give low values 0.965 | S. cerevisiae deletion strains, locus YJL095W, strain BCK1, hits give low values 0.994 | S. cerevisiae deletion strains, locus YJL134W, strain LCB3, hits give low values 0.968 | S. cerevisiae deletion strains, locus YJL168C, strain set2, hits give low values 0.974 | S. cerevisiae deletion strains, locus YJL187C, strain SWE1 (second series), hits give low values 0.971 | S. cerevisiae deletion strains, locus YJR043C, strain POL32, hits give low values 0.989 | S. cerevisiae deletion strains, locus YJR075W, strain HOC1, hits give low values 0.98 | S. cerevisiae deletion strains, locus YKL009W, strain mrt4, hits give low values 0.94 | S. cerevisiae deletion strains, locus YKL068W, hits give low values 0.964 | S. cerevisiae deletion strains, locus YKL085W, strain MDH1 (second series), hits give low values 0.973 | S. cerevisiae deletion strains, locus YKL085W, strain MDH1, hits give low values 0.973 | S. cerevisiae deletion strains, locus YKL190W, strain CNB1, hits give low values 0.979 | S. cerevisiae deletion strains, locus YKR001C, strain vps1, hits give low values 0.959 | S. cerevisiae deletion strains, locus YLR039C, strain RIC1, hits give low values 0.934 | S. cerevisiae deletion strains, locus YLR058C, strain SHM2, hits give low values 0.974 | S. cerevisiae deletion strains, locus YLR102C, strain apc9, hits give low values 0.971 | S. cerevisiae deletion strains, locus YLR262C, strain YPT6, hits give low values 0.858 | S. cerevisiae deletion strains, locus YLR268W, strain sec22, hits give low values 0.968 | S. cerevisiae deletion strains, locus YLR330W, strain CHS5, hits give low values 0.987 | S. cerevisiae deletion strains, locus YLR342W, strain FKS1 (second series), hits give low values 0.952 | S. cerevisiae deletion strains, locus YLR371W, strain rom2, hits give low values 0.97 | S. cerevisiae deletion strains, locus YLR418C, strain cdc73, hits give low values 0.976 | S. cerevisiae deletion strains, locus YML016C, strain PPZ1, hits give low values 0.996 | S. cerevisiae deletion strains, locus YML032C, strain rad52, hits give low values 0.964 | S. cerevisiae deletion strains, locus YML124C, strain tub3, hits give low values 0.956 | S. cerevisiae deletion strains, locus YMR078C, strain ctf18, hits give low values 0.957 | S. cerevisiae deletion strains, locus YMR223W, strain ubp8, hits give low values 0.957 | S. cerevisiae deletion strains, locus YMR263W, strain SAP30, hits give low values 0.973 | S. cerevisiae deletion strains, locus YMR307W, strain GAS1, hits give low values 0.718 | S. cerevisiae deletion strains, locus YNL067W, strain RPL9B, hits give low values 0.979 | S. cerevisiae deletion strains, locus YNL128W, strain TEP1, hits give low values 0.985 | S. cerevisiae deletion strains, locus YNL153C, strain GIM3, hits give low values 0.981 | S. cerevisiae deletion strains, locus YNL233W, strain BNI4, hits give low values 0.998 | S. cerevisiae deletion strains, locus YNL250W, strain rad50, hits give low values 0.968 | S. cerevisiae deletion strains, locus YNL271C, strain bni1, hits give low values 0.973 | S. cerevisiae deletion strains, locus YNL298W, strain CLA4, hits give low values 0.949 | S. cerevisiae deletion strains, locus YNL307C, strain MCK1, hits give low values 0.915 | S. cerevisiae deletion strains, locus YNL322C, strain KRE1, hits give low values 0.981 | S. cerevisiae deletion strains, locus YNR052C, strain pop2, hits give low values 0.964 | S. cerevisiae deletion strains, locus YOL006C, strain TOP1, hits give low values 0.838 | S. cerevisiae deletion strains, locus YOL012C, strain htz1 0.742 | S. cerevisiae deletion strains, locus YOL147C, strain pex11, hits give low values 0.964 | S. cerevisiae deletion strains, locus YOR061W, strain CKA2, hits give low values 0.984 | S. cerevisiae deletion strains, locus YOR069W, strain VPS5, hits give low values 0.982 | S. cerevisiae deletion strains, locus YOR136W, strain idh2, hits give low values 0.972 | S. cerevisiae deletion strains, locus YOR144C, strain elg1, hits give low values 0.962 | S. cerevisiae deletion strains, locus YOR184W, strain ser1, hits give low values 0.931 | S. cerevisiae deletion strains, locus YOR316C, strain cot1, hits give low values 0.972 | S. cerevisiae deletion strains, locus YPL055C, strain LGE1, hits give low values 0.957 | S. cerevisiae deletion strains, locus YPL241C, strain CIN2, hits give low values 0.979 | S. cerevisiae deletion strains, locus YPR119W, strain clb2, hits give low values 0.955 | S. cerevisiae deletion strains, locus YPR141C, strain kar3, hits give low values 0.959 | S. cerevisiae deletion strains, locus YPR163C, strain tif3, hits give low values 0.963 | S. cerevisiae deletion strains, locus YPR167C, strain met16, hits give low values 0.98 | S. cerevisiae deletion strains, strain wtn01, hits give low values 0.96 | S. cerevisiae strains, strain wild type, hits give low values 0.981
